Source: PubChem BioAssay (several laboratories)
In the library only some 6.6% were active in any assay of this set; here they are far more common.
Anthrax LF inh2: blocks Bacillus anthracis lethal factor protease | hit rate 0.12% among 360,000 | multiplex microsphere protease cleavage assay, LF | inhibition, % at 10 µM | P15917; further: plate controls were buffer without enzyme for full effect and enzyme alone for no effect
GDH-TPI counter: counter-screen for M. tuberculosis FBA inhibitors: GDH-TPI coupled enzymes; GDH-TPI coupled enzyme counterscreen, NADH absorbance; inhibition, % at 4.8 µM; hit rate 1.2% among 360,000; AID 588335; in the data active means inhibition above about 30%;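 further: 0% = DMSO wells and 100% = wells lacking the enzyme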
Autofluor counter: compound fluorescence in toxin protease inhibitor counterscreen | hit rate 3.1% among 360,000 | fluorescence intensity (concentration not given with the values) | compound autofluorescence counterscreen, microsphere flow cytometry; stronger effect = higher value | AID 624483; in the data active means fluorescence intensity above about 16000; inconclusive means no clear call, values can overlap the other calls
Mtb FBA inh: inhibits M. tuberculosis FBA enzyme. P9WQA3. purified M. tuberculosis FBA, fluorescence read-out. inhibition, % at 1 µM. hit rate 2.3% among 360,000; in the data active means inhibition above about 27%;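 further: 0% = vehicle and 100% = reference inhibitor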
Target sequence (P9WQA3 whole entry, looked up): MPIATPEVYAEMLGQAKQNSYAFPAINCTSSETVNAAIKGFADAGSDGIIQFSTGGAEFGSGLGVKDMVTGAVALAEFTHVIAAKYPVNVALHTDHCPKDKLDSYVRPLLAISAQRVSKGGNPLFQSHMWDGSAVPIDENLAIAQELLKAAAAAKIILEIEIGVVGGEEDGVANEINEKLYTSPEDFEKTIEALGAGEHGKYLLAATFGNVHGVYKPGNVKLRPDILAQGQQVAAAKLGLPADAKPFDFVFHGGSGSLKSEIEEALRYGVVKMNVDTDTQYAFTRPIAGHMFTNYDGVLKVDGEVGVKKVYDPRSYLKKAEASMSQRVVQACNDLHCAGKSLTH
BoNT A protease: blocks Botulinum neurotoxin A light chain protease; multiplex microsphere protease substrate cleavage, flow cytometry; inhibition, % at 10 µM; hit rate 0.17% among 360,000; AID 588499; further: plate controls were buffer without enzyme for full effect and enzyme alone for no effect
BoNT-F LC inh: inhibitors of Botulinum neurotoxin F light chain protease. hit rate 0.22% among 360,000. inhibition, % at 10 µM. Multiplex microsphere protease cleavage assay, flow cytometry; in the data active means inhibition above about 35%, passing the limit was not always enough; inconclusive means no clear call, values can overlap the other calls; further: plate controls were buffer without enzyme for full effect and enzyme alone for no effect
* = called active by the depositor; ? = inconclusive; . = no result shown; + = active, no number. Unless noted, no stated cut-off is given here; in the data, active means inhibition above about 30%; inconclusive means no clear call, values can overlap the other calls; inactive means below that.

SMILES	Anthrax LF inh2	GDH-TPI counter	Autofluor counter	Mtb FBA inh	BoNT A protease	BoNT-F LC inh
c1coc(-c2nc(-c3ccco3)c(-c3ccco3)nc2-c2ccco2)c1	.	28	.	32*	.	.
CN(Cc1nc2ccccc2n1C)C(=O)c1cccs1	-6	1	22484*	1	-1	-3
Cc1ccc([N+](=O)[O-])cc1S(=O)(=O)Nc1ccccn1	-4	-5	4172	0	0	-4
O=C(CSc1nnc(Cc2cccs2)n1Cc1ccco1)Nc1cccc(Cl)c1	-5	-8	22807*	1	-1	0
Cc1ccccc1OCC(=O)N(Cc1ccc(N(C)C)cc1)C1CCS(=O)(=O)C1 (stereo unspecified)	2	-16	23914*	0	-1	-4
Cc1csc(SCC(=O)NC(C)c2ccccc2)n1 (stereo unspecified)	1	-7	4998	0	0	-5
Cn1ccnc1SCC(=O)c1ccc2ccccc2c1	2	1	3734	1	1	-5
COc1ccc(-n2c(O)c(C(C)=NCCN3CCNCC3)c(=O)[nH]c2=O)cc1	1	-2	22171*	0	3	6
COC(=O)c1ccc(CC(=O)c2c(C)cc(O)cc2O)o1	-5	21	?	-5	0	-8
O=C(Nc1cccc(OC(F)(F)F)c1)c1ccc(-c2cccnc2)c2ccoc12	0	0	3643	0	0	7
C[C@H]1CCC[C@@H](O)CCC/C=C/c2cc(O)cc(O)c2C(=O)O1	-4	-1	20416*	1	-3	-4
COc1ccc(C(=O)NNC(=O)CN2CCC(n3nnc4cc(F)ccc43)CC2)cc1	0	11	9553	1	1	5
CC1(C(=O)NCC2CCCCC2)CCN1CCc1ccccc1 (stereo unspecified)	0	5	4263	-1	-1	-4
C/C(CC(=O)Nc1ccccn1)=N\NC(=O)Cc1cccc2ccccc12	0	6	23733*	-3	?	-3
CCc1ccccc1NC(=O)NNC(=O)c1ccc2ccccc2c1O	1	3	5378	8	0	6
CC(C)C(NC(=S)Nc1ccccc1)C(=O)O (stereo unspecified)	1	-4	2212	-2	0	-4
Cc1cc(-c2ccccc2)[nH]c(=O)c1S(=O)(=O)c1ccccc1	1	27	3009	107*	1	-1
COc1ccccc1C(CNC(=O)CN1C(=O)NC(C)(c2ccc3ccccc3c2)C1=O)N1CCCC1 (stereo unspecified)	-11	5	3742	0	-1	-3
COc1ccc(N(C(=O)c2cnccn2)C(C(=O)NCc2ccccc2)c2ccc(O)cc2)cc1 (stereo unspecified)	-5	-10	5158	-2	2	5
CNC(=O)C1CC(=O)N(c2ccc(OCC(=O)Nc3ccccc3)cc2)C1 (stereo unspecified)	-8	11	3727	2	-1	-3
O=C(/C=C/c1ccc(Cl)cc1Cl)NCCSc1ccccc1	-1	2	2012	-5	0	1
O=S1(=O)C[C@H](N2CCOCC2)[C@@H](COCc2ccccc2)N1	11	.	5403	0	0	-2
C=CCC[C@H](CCCCC)OC(=O)/C=C/[C@@H](O)[C@H](O)C[C@@H](O)CC=C	7	.	5882	.	0	7
CCCCCc1nnc(NC(=O)C2CCCO2)s1 (stereo unspecified)	2	4	20636*	-2	-3	-4
O=C(COCc1ccccc1)N[C@@H]1c2ccccc2CC[C@H]1OCc1ccccc1	-1	-5	3292	-2	0	3
SMILES	Anthrax LF inh2	GDH-TPI counter	Autofluor counter	Mtb FBA inh	BoNT A protease	BoNT-F LC inh
Cc1sc(=NC(=O)c2ccco2)n(C)c1-c1ccc(F)cc1	-2	26	2856	-2	0	-3
CN(C)CCn1cnc2c(c1=N)C(c1ccccc1)c1ccc3ccccc3c1O2 (stereo unspecified)	2	3	3960	-1	-1	15
COC(=O)[C@@H](Cc1c[nH]c2ccccc12)NC(=O)CNC(=O)c1ccccc1OC	15	-9	3771	1	-5	2
Nc1nc2nc(-c3ccc(Cl)cc3)cc(C(F)(F)F)n2n1	-1	1	11283	+	3	-3
CC1(C(=O)Nc2nnc(SCc3ccccc3)s2)Cc2ccccc2C(=O)O1 (stereo unspecified)	-7	16	22013*	2	4	5
COc1cccc(OCCN2CCN(c3ncnc4c3cnn4-c3ccccc3)CC2)c1	-3	4	16922*	17	-2	-7
O=C(Nc1nccs1)C1CC=CCC1 (stereo unspecified)	-2	1	5435	-1	-2	1
CCOC(=O)c1cnn(CCOC(=O)Cc2cccs2)c1NC(=O)Cc1cccs1	-1	-1	22856*	0	1	1
COc1ccc(C2=NOC(C(=O)NCCN3CCOCC3)C2)cc1 (stereo unspecified)	0	-2	21268*	3	-2	0
COc1cc2[nH]c(C(=O)Nc3ccc4c(c3)OCCO4)cc2c(OC)c1OC	2	22	5490	1	1	0
COC(=O)c1sc2ncccc2c1OCc1c(Cl)cccc1Cl	2	-3	19174*	3	2	1
CC(=O)C1C(c2ccccc2Cl)NC(=O)NC1(O)C(F)(F)F (stereo unspecified)	2	7	5520	5	0	-2
CCC(C)NC(=O)c1ccc(CSCc2ccc(Cl)cc2)o1 (stereo unspecified)	25	-12	3616	-1	0	-8
Cc1ccn2cc(-c3cccc([N+](=O)[O-])c3)nc2c1	-3	13	3176	0	0	-2
CCOc1ccc(S(=O)(=O)N2CCN(S(=O)(=O)c3ccc(OCC)cc3)C(C)C2)cc1 (stereo unspecified)	-5	7	17504*	-1	-2	-2
CC(C)(C)c1ccc(C(=O)N2CCC(C(=O)NCC3CCCO3)CC2)cc1 (stereo unspecified)	-3	-5	22225*	-1	1	2
CN(C)c1ccc(C(=O)C(=O)c2ccccc2)cc1	-2	9	3036	-3	1	-7
CCOC(=O)c1cccnc1SCC(=O)N(C)c1ccccc1	3	5	22147*	2	1	0
O=C1c2nc3cc(-c4ccco4)[nH]n3c(=O)c2CN1C1CCCCC1	-4	-1	3803	129*	-1	?
COc1ccccc1CNCC(O)(c1ccc(F)cc1)c1ccc(F)cc1	8	-4	3812	-1	-1	-12
CCOc1ccc(CCNC(=O)CN2C(=O)NC3(CCCC3)C2=O)cc1OCC	-3	-7	5209	0	4	4
COc1cccc(N2[C@@H](CC(=O)O)c3ccc(/C=C/C(=O)O)cc3S2(=O)=O)c1	-3	-2	3667	0	-1	-4
COc1ccccc1/C=C/C(=O)NCC(=O)N/N=C/c1cccnc1	-1	10	2752	10	-1	2
